Holding throughout (parameters): scale not given: direction of the effect not stated beside the values
For assay [1], the target named is Protein translocase subunit SecA (Escherichia coli (strain K12)) (UniProt P10408). Briefly: Assay to Identify E. coli SecA ATPase Inhibitors. It is filed as functional. The following applies: 30 µM.
For assay [2], the target named is T1, Ubiquitin-activating enzyme e1, putative (Leishmania donovani (strain BPK282A1)) (UniProt E9BSI1).
T1 sequence (whole entry): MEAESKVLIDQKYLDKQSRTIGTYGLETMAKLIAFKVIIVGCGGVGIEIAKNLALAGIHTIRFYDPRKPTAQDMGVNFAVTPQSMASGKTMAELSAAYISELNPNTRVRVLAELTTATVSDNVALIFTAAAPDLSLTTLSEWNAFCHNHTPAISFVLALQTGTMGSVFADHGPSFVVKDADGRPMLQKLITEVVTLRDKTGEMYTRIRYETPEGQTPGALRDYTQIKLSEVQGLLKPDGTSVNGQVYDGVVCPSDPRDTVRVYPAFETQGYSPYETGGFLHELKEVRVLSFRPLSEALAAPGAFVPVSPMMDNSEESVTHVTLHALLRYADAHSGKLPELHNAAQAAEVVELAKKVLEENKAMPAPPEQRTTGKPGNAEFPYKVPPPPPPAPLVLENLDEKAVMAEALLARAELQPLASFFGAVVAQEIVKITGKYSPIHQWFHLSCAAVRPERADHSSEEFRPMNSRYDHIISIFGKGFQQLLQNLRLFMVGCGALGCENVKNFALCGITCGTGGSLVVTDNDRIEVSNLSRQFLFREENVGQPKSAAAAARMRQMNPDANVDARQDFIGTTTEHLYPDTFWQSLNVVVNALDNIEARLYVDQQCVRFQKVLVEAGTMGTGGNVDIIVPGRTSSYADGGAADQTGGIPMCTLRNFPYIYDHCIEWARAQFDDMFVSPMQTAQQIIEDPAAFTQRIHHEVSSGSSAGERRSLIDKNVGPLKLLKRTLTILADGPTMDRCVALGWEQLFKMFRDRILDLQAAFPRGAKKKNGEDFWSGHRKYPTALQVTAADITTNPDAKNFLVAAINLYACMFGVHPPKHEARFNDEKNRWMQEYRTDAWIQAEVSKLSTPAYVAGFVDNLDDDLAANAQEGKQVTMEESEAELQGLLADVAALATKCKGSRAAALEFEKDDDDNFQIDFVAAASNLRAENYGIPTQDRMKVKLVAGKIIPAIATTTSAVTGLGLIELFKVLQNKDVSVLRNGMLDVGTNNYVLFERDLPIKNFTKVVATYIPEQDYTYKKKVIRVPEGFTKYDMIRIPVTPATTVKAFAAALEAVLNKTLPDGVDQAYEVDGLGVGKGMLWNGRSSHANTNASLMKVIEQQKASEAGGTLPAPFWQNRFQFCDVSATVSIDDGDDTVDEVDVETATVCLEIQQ
Briefly: Leishmania donovani Ubiquitin Activating Enzyme (LdE1). It is filed as functional. The following applies: 30 µM.

For assay [3], the target named is AMP-activated protein kinase, AMPK (Homo sapiens) (UniProt P54646+O43741+P54619+Q9UGJ0+Q9Y478+Q13131+Q9UGI9). Briefly: AMP-dependent Kinase enzyme assay. An in vitro enzyme assay that detects ADP turnover that is directly proportional to AMPK activity. This uses naive AMPK that is activated during the assay with MK-8722. It is filed as functional. The following applies: 30 µM.

Assay [4] addresses Sialic acid-binding Ig-like lectin 9 (Homo sapiens) (UniProt Q9Y336). The experiment in a line: Hs-Siglec9 ALPHAscreen SOP 20170721. The following applies: 10 µM. On the technique in general: In Alpha technology, singlet oxygen from a donor bead excites a nearby acceptor bead.
Another assay relates to Trypanosoma cruzi. The experiment in a line: Trypanosoma cruzi phosphomannomutase and mannose-1-phosphate guanylyltransferase assay. The class given is functional. The following applies: 10 µM.
In assay [5] the target is T2, Arginase-2, mitochondrial (Homo sapiens) (UniProt P78540).
T2 sequence (whole entry): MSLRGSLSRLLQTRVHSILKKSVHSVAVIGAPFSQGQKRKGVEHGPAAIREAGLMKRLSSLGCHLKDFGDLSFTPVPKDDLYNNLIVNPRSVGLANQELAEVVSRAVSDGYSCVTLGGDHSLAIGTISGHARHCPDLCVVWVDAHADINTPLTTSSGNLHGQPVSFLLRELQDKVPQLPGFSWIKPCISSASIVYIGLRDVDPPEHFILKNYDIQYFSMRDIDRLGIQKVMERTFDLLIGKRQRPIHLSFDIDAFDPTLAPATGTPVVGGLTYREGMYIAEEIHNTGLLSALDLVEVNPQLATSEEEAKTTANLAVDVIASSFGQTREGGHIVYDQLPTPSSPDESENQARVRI
The experiment in a line: in vitro enzyme assay to detect the production of urea directly proportional to the activity of Arginase II. Note: in the data most compounds retested in dose-response had high values. It is filed as functional. The following applies: 33.3 µM.

Assay [6] concerns the target T3, Proteasome subunit beta (Trypanosoma cruzi) (UniProt O96673).
T3 sequence (whole entry): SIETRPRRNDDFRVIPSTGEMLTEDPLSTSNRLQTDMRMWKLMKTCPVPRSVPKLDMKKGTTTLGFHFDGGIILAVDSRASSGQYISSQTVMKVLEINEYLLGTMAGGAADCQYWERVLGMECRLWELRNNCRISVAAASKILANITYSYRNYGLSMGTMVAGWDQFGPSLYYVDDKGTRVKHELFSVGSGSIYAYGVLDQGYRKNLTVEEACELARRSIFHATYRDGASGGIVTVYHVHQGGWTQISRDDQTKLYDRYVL
Briefly: Trypanosoma cruzi proteasome chymotrypsin-like activity (TcProtChymo) assay. Note: in the data most compounds retested in dose-response had high values. The class given is functional. The following applies: 9.37 µM.

The species named for the next assay is Homo sapiens. Briefly: To identify inhibition of the IFN signalling (Jak-Stat) pathway via expression of an eGFP reporter gene under the control of an IFN-stimulated response element (ISRE) containing MxA promoter. The class given is functional. The following applies: 30 µM. In general terms: In a reporter assay the amount or activity of a reporter protein is the signal.

Assay [7] deals with T4, Tyrosyl-tRNA synthetase, putative (Trypanosoma cruzi (strain CL Brener)) (UniProt Q4DSP6).
T4 sequence (whole entry): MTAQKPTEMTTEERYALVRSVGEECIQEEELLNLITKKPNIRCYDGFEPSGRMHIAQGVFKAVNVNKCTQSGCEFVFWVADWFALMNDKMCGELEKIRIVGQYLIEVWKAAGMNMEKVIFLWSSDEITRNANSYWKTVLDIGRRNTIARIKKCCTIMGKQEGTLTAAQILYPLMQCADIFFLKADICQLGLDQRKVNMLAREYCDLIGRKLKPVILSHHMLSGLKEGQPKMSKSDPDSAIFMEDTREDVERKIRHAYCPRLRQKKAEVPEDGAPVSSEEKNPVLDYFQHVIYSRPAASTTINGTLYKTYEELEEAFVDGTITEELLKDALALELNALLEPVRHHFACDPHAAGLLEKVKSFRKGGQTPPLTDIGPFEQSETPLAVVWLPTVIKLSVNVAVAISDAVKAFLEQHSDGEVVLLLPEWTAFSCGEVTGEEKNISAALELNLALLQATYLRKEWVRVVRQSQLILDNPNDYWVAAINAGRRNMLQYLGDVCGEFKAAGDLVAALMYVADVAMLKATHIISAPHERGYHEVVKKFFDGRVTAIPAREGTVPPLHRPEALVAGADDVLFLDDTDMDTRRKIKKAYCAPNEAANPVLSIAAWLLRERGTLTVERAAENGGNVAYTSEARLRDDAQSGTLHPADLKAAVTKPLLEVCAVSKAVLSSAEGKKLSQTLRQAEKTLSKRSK
The experiment in a line: Trypanosoma cruzi tyrosyl tRNA synthetase (TcYRS) _High Tyrosine SOP. Note: in the data most compounds retested in dose-response had high values. It is filed as functional. The following applies: 30 µM.

Assay [8] addresses T4, Tyrosyl-tRNA synthetase, putative (Trypanosoma cruzi (strain CL Brener)). The experiment in a line: Trypanosoma cruzi tyrosyl tRNA synthetase (TcYRS) SOP. It is filed as functional. The following applies: 30 µM.
The target of assay [9] is Chromo domain-containing protein 1 (Saccharomyces cerevisiae (strain ATCC 204508 / S288c) (Baker's yeast)) (UniProt P32657). The experiment in a line: ScCHD-1 Enzyme Inhibition Assay. Note: in the data most compounds retested in dose-response had high values. It is filed as functional. The following applies: 30 µM.
Sequence of Chromo domain-containing protein 1 (Saccharomyces cerevisiae (strain ATCC 204508 / S288c) (Baker's yeast)) (P32657 whole entry, the tested form may be a part): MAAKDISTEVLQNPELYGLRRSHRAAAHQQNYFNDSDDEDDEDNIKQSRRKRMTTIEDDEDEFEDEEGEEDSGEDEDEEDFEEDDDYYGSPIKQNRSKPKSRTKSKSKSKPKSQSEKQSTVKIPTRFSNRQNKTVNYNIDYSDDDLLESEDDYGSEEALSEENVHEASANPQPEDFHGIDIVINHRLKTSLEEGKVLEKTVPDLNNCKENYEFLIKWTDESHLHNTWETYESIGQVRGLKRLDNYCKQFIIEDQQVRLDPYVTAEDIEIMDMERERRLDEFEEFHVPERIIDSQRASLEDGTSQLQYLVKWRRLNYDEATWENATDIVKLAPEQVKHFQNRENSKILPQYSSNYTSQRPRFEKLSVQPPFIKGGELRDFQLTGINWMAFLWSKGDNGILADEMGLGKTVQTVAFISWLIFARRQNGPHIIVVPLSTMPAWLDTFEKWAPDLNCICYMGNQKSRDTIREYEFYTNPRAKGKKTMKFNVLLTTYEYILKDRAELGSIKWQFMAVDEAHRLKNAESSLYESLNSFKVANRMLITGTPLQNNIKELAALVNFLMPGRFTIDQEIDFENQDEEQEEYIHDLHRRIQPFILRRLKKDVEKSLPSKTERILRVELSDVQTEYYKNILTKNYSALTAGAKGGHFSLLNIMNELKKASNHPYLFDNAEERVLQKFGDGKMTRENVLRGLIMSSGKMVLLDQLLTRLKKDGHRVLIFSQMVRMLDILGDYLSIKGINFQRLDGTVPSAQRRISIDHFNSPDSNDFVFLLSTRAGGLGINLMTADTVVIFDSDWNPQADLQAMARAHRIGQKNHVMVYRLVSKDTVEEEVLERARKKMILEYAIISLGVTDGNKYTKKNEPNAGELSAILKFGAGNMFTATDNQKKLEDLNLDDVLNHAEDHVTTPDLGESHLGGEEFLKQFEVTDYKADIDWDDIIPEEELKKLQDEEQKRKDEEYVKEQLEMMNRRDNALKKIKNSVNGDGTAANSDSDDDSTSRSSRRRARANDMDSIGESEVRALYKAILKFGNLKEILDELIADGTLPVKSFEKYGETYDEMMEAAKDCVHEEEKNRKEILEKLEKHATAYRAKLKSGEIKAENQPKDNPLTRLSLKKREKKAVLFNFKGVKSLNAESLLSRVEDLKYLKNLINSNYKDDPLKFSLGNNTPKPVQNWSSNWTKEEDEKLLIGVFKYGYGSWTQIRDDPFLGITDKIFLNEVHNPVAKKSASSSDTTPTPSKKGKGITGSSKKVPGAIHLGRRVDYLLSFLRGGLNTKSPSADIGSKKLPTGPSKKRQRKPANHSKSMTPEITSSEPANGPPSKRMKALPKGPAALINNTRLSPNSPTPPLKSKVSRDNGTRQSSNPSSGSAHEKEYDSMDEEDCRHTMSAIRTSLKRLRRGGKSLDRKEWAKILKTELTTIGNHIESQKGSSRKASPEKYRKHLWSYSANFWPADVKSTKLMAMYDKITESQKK

Our source for the Percent Effect values is ChEMBL document CHEMBL3988442, “University of Dundee, Small-Polar-MMV Screening Library” (2021).

For some assays here: Entries with a potency or affinity are not part of this list.

Sequence of Protein translocase subunit SecA (Escherichia coli (strain K12)) (P10408 whole entry): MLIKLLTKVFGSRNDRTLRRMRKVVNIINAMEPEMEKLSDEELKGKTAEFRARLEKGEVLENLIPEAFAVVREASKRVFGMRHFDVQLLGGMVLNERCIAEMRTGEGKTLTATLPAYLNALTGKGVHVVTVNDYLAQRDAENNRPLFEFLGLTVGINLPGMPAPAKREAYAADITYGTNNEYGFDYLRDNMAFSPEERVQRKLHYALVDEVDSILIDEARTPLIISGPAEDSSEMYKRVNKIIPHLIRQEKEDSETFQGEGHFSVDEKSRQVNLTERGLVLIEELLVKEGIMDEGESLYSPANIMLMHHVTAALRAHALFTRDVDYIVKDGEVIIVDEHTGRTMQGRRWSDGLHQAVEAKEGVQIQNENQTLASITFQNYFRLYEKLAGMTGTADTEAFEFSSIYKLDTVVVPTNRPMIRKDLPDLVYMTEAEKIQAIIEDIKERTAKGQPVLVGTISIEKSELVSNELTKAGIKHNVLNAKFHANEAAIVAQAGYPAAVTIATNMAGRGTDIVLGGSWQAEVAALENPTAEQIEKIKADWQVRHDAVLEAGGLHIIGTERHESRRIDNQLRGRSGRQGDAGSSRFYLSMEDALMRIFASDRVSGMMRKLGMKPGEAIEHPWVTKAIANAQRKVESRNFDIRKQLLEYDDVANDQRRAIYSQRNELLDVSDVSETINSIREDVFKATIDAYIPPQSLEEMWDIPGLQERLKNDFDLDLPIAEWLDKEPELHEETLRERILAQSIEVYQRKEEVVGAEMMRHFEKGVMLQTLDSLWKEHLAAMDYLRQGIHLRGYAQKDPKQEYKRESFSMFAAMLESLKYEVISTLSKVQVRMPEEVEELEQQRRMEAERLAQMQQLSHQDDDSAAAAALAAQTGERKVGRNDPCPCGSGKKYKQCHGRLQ
Sequence of Sialic acid-binding Ig-like lectin 9 (Homo sapiens) (Q9Y336 whole entry): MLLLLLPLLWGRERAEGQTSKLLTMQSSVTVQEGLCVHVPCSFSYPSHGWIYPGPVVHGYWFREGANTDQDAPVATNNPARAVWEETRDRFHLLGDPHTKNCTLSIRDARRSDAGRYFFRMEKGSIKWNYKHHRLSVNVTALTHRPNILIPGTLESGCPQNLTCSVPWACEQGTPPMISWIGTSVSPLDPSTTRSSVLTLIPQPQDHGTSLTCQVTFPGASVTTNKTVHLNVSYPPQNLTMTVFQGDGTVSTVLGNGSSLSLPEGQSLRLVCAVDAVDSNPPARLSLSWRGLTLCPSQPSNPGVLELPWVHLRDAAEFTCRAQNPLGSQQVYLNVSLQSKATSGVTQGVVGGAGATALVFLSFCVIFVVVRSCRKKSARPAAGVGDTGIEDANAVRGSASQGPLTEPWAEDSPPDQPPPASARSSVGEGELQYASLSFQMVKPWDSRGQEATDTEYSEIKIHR

Regarding `Cc1nc(C)n(CC2CCCN(Cc3nnc(-c4ccco4)o3)C2)n1` (stereo not given), the Percent Effect in assay [1] was -3.02%; in assay [2], 0%; in assay [3], 11.3%; in [4], -2.45%; in the assay with Trypanosoma cruzi, 3.02%; in assay [5], 3.55%. Moreover, the Percent Effect is 3.74% in [6]; 4.98% in the assay listed under Homo sapiens; 5.32% in assay [7]; 5.2% in assay [8]; -1.67% in [9].
As to `COC(=O)c1ccoc1COC(=O)CCc1ccc(OC)c(OC)c1`, the Percent Effect was -0.0167% in assay [1]; -5.26% in assay [2]; 11.1% in assay [3]; 1.57% in assay [4]; -3.99% in the assay on Trypanosoma cruzi; 0% in assay [5]. Further, the Percent Effect in assay [6] is 13.7%; in the assay filed under Homo sapiens, -9.69%; in assay [7], 0%; in [8], -20.8%; in assay [9], 1.64%.
In the case of `Cc1cc(-c2cnc(NC3CC3)nc2-c2ccc(C)o2)on1`, the Percent Effect is -1.85% in assay [1]; 13.3% in assay [2]; 55.8% in assay [3]; 7.93% in assay [4]; 3.54% in the assay with Trypanosoma cruzi; -0.233% in assay [5]. Besides, the Percent Effect in assay [6] was 2.56%; in the assay filed under Homo sapiens it was 20.4%; in [7], 2.13%; in assay [8] it was 14.1%; in assay [9] it was -7.02%.
On to `O=C(NCc1ccccn1)N(Cc1ccc(F)cc1F)C1CC1`, for which the Percent Effect is -3.99% in [1]; 12.7% in assay [2]; 3.15% in assay [3]; 9.47% in assay [4]; -0.0944% in the assay with Trypanosoma cruzi; -1.52% in [5]. Also, the Percent Effect in assay [6] is 5%; in the assay listed under Homo sapiens, 12%; in assay [7], 5.42%; in assay [8] it was 13.9%; in [9] it was -5.13%.
For the compound `CN(CC(N)=O)S(=O)(=O)c1ccc(F)cc1Cl`, the Percent Effect in assay [1] is -4.21%; in [2], -5.48%; in [3] it was 0.145%; in assay [4], 5.52%; in the assay with Trypanosoma cruzi, -0.794%; in assay [5], 0.399%. The Percent Effect in [6] is 6.59%; in the assay listed under Homo sapiens, 16.6%; in assay [7], 13.5%; in assay [8], 21%; in assay [9] it was -3.16%.
With `COc1cccc(C2CCCN2C(=O)c2cc3c([nH]c2=O)CCC3)c1` (stereo not given), the Percent Effect in assay [1] is -1.17%; in assay [2], 5.41%; in [3], 0.0672%; in assay [4], -4.05%; in the assay on Trypanosoma cruzi, 1.17%; in assay [5] it was 25%. In addition, the Percent Effect is 16% in assay [6]; 5.64% in the assay filed under Homo sapiens; 7.92% in assay [7]; 6.1% in assay [8]; -6.8% in assay [9].
Turning to `Cn1cnc(S(=O)(=O)N2CCN(Cc3ccco3)CC2)c1Cl`, the Percent Effect in assay [1] is -3.16%; in assay [2] it was 4.17%; in assay [3], -1.11%; in assay [4], 4.71%; in the assay with Trypanosoma cruzi, 0.291%; in assay [5], 0%. Besides, the Percent Effect in [6] was 4.74%; in the assay filed under Homo sapiens it was 8.03%; in [7] it was -17.9%; in assay [8] it was 5.13%; in assay [9], -0.35%.
For the compound `COc1ccccc1OCC(=O)NS(=O)(=O)c1cc(F)ccc1F`, the Percent Effect in [1] was -2.96%; in assay [2], -2.7%; in assay [3] it was 1.01%; in assay [4], 2.58%; with Trypanosoma cruzi, -5.99%; in assay [5], 0%. Also, the Percent Effect was 0.345% in [6]; 0.0392% in the assay filed under Homo sapiens; 0.529% in assay [7]; 4.88% in assay [8]; -1.41% in assay [9].
In the case of `CN(CCO)C[C@@H]1CN(C(=O)c2c(F)cccc2Cl)C[C@@H]1CO`, the Percent Effect in assay [1] is -3.86%; in [2], 0%; in [3], 1.2%; in assay [4] it was 6%; in the assay on Trypanosoma cruzi, -2.06%; in [5], 2.76%. Further, the Percent Effect in assay [6] was 15.6%; in the assay listed under Homo sapiens it was 9.06%; in [7], 3.23%; in [8], 3.7%; in assay [9], -2.59%.
Consider `Cn1nc(CNC(=O)C2CC2)cc1C1CC1`, for which the Percent Effect in assay [1] was -5.14%; in assay [2] it was 18.2%; in assay [3], 3.71%; in assay [4] it was 7.61%; with Trypanosoma cruzi, 2.27%; in assay [5], -4.52%. Moreover, the Percent Effect in assay [6] is 4%; in the assay filed under Homo sapiens, 6.02%; in [7], 0%; in assay [8], 11.5%; in [9], -7.39%.
